Results: the supplement of paper PMC3414501
Counter-ions that a name gives are not always drawn.

What was measured:
[1] = tested on: S. cerevisiae SK1 pCDA2-eGFP (USY613), sporulating; test: CDA2-GFP sporulation assay sensitivity score (z-score vs DMSO controls); higher = stronger inhibition of sporulation, active = hit call of the paper;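 also: active if sensitivity score above 5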
[2] = tested on: S. cerevisiae AD1-9 (efflux-pump deficient), vegetative growth in YPD; test: growth sensitivity score (doubling time z-score vs DMSO controls); higher = slower growth, strongly negative scores also mark growth inhibition (complete suppression), active = hit call of the paper
Procedure, shortened: (§1)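 Yeast (Saccharomyces cerevisiae BY4741 and AD1-9) was grown in rich medium in microtiter plates from a starting OD600 of 0.065, with optical density read every 15 min over 24 hours. The growth sensitivity score was the difference between compound and solvent-only means, divided by the solvent-only standard deviation. Every experiment had eight solvent-only wells.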

[3] = tested on: S. cerevisiae BY4741 (wild-type), vegetative growth in YPD; test: as above
Procedure, shortened: as §1

Structure (SMILES) | CDA2-GFP sporulation assay sensitivity score [1] | growth sensitivity score [2] | growth sensitivity score [3]
CCC1=C(C)CN(C(=O)NCCc2ccc(S(=O)(=O)NC(=O)N[C@H]3CC[C@H](C)CC3)cc2)C1=O [Glimepiride] (stock concentration (mM, diluted 1:100): 7.7) | 0.5 (inactive) | 1.1 (inactive) | -0.03 (inactive)
CC(C)(C)NCC(O)c1ccc(O)c(CO)c1 (stereo unspecified) [Salbutamol sulfate] (stock concentration (mM, diluted 1:100): 9.7) | -0.05 (inactive) | -1.51 (inactive) | -0.62 (inactive)
CC(=O)O[C@@]12CO[C@@H]1C[C@H](O)[C@@]1(C)C(=O)[C@H](O)C3=C(C)[C@@H](OC(=O)[C@H](O)[C@@H](NC(=O)OC(C)(C)C)c4ccccc4)C[C@@](O)([C@@H](OC(=O)c4ccccc4)[C@H]21)C3(C)C [Docetaxel] (stock concentration (mM, diluted 1:100): 10) | -0.23 (inactive) | -0.53 (inactive) | 1.16 (inactive)
Cc1c(OCC(F)(F)F)ccnc1C[S+]([O-])c1nc2ccccc2[nH]1 (stereo unspecified) [Lansoprazole] (stock concentration (mM, diluted 1:100): 10.1) | 14.2 (inactive) | 2.67 (active) | 1.37 (inactive)
COC(=O)Nc1nc2cc(C(=O)c3ccc(F)cc3)ccc2[nH]1 [Flubendazole] (stock concentration (mM, diluted 1:100): 10) | 0.4 (inactive) | 12.3 (active) | 2.6 (active)
CC(c1cc2ccccc2s1)N(O)C(N)=O (stereo unspecified) [Zileuton] (stock concentration (mM, diluted 1:100): 10) | -0.22 (inactive) | 0.45 (inactive) | -0.81 (inactive)
CCN1CCCC1CNC(=O)c1cc(S(=O)(=O)CC)c(N)cc1OC (stereo unspecified) [Amisulpride] (stock concentration (mM, diluted 1:100): 10) | -0.38 (inactive) | -0.73 (inactive) | -0.22 (inactive)
COC(=O)C1=C(C)NC(C)=C(C(=O)OCC(C)C)C1c1ccccc1[N+](=O)[O-] (stereo unspecified) [Nisoldipine] (stock concentration (mM, diluted 1:100): 10) | -0.05 (inactive) | 89.2 (active) | 57 (active)
C[C@@H]1O[C@@H](OC[C@H]2O[C@@H](Oc3c(-c4ccc(O)c(O)c4)oc4cc(O)cc(O)c4c3=O)[C@H](O)[C@@H](O)[C@@H]2O)[C@H](O)[C@H](O)[C@H]1O [Rutin] (stock concentration (mM, diluted 1:100): 10) | -0.59 (inactive) | 0.28 (inactive) | -2.67
C[C@@H]1CN(CCCn2c3ccccc3c3ccccc32)C[C@H](C)N1 [Rimcazole] (stock concentration (mM, diluted 1:100): 10.1) | 14.4 (active) | 20.3 (active) | 89.4 (active)
Cc1cc2c(s1)Nc1ccccc1N=C2N1CCN(C)CC1 [Olanzapine] (stock concentration (mM, diluted 1:100): 9.9) | 2.56 (inactive) | -0.74 (inactive) | -0.76 (inactive)
CC(C)NCC(O)COc1ccc(COCCOC(C)C)cc1 (stereo unspecified) [Bisoprolol fumarate] (stock concentration (mM, diluted 1:100): 8.5) | 0.16 (inactive) | -0.36 (inactive) | 0.65 (inactive)
COc1ccc(CC2c3cc(OC)c(OC)cc3CC[N+]2(C)CCC(=O)OCCCCCOC(=O)CC[N+]2(C)CCc3cc(OC)c(OC)cc3C2Cc2ccc(OC)c(OC)c2)cc1OC (stereo unspecified) [Atracurium besylate] (stock concentration (mM, diluted 1:100): 10) | 17.9 (active) | -2.52 | -0.31 (inactive)
CN(C)CCOC(c1ccccc1)c1ccccc1 [Diphenhydramine hydrochloride] (stock concentration (mM, diluted 1:100): 10) | 2.11 (inactive) | 3.46 (active) | 0.81 (inactive)
O=C1CN2Cc3c(ccc(Cl)c3Cl)N=C2N1 [Anagrelide hydrochloride] (stock concentration (mM, diluted 1:100): 8.8) | 3.77 (inactive) | -1.22 (inactive) | -2.21
CN(C)CCc1c[nH]c2ccc(C[C@H]3COC(=O)N3)cc12 [Zolmitriptan] (stock concentration (mM, diluted 1:100): 10) | -0.81 (inactive) | -1.29 (inactive) | -0.77 (inactive)
Nc1nc(O)c2ncn(CCC(CO)CO)c2n1 [Penciclovir] (stock concentration (mM, diluted 1:100): 10) | 0.81 (inactive) | -0.22 (inactive) | -0.88 (inactive)
